# According to the supplement of paper PMC12632987:
# T1: USP38, Q8NB14
# T1 chain: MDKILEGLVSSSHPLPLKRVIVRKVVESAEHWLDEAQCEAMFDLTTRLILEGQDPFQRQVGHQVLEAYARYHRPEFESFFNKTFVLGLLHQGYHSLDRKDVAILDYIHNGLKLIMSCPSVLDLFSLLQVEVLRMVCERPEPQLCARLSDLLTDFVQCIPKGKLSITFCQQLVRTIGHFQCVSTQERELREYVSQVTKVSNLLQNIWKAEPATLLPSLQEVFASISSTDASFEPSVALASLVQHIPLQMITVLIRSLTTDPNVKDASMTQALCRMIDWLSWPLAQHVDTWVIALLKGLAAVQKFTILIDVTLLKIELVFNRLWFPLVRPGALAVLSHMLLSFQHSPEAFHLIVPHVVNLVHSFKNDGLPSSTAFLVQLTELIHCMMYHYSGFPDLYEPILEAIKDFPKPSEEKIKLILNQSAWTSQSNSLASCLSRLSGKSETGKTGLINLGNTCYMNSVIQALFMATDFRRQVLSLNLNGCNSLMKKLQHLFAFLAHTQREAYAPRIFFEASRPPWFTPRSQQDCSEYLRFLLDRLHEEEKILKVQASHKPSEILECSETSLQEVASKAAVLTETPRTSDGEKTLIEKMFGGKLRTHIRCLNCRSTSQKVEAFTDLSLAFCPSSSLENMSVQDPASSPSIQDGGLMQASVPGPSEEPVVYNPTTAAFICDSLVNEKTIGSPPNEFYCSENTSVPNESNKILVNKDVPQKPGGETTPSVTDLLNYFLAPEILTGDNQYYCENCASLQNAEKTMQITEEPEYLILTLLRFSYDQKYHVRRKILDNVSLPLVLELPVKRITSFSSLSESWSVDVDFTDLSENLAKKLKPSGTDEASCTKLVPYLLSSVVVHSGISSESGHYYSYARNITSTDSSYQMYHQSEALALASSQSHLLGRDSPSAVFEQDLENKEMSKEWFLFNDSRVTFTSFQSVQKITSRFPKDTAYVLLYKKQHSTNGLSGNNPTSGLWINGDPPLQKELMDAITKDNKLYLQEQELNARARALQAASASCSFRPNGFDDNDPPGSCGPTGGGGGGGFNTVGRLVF
# B1: usp_38_diff_out_18_14_303 (protein)
# chain: GEELAKAELENLKQLKADVKAYTERVIRLLEAARDDPERVKRIYERAQRDLAGVETYAKEVKKEAEKRGDKELVKAAEELLKEVAAARERVEAAYRAVMA
# B2: usp_38_diff_out_18_14_292 (protein)
# chain: SEELSEAEKSVLETLKKDVREDTERTIRLLEKVKDDPERVKRVVERARRNLAGVRAYAEEVKERAEKRGDEETVKAAEELLKEVEKAEERIEKAEEEVLK
# B3: usp_38_diff_out_18_14_319 (protein)
# chain: MEELIEAEKANLKSLTAEVERDTARRLAVVDALRDDPDAAQSLLDTAAQALQGVIAYAEEVAKRAEELGNEELKKAAEELKAAARAALARLEARRAELAA
# B4: usp_38_diff_out_18_14_318 (protein)
# chain: SEELIKQTLSNVKKLTEEVKKDTKRTLKILEKLKDDKESALSLIDTRIQALNGVIKYAEELKKEAEKLGNKELAEAAKELIKAAKEAKKELEKRKKALKE
# B5: usp_38_diff_out_18_14_300 (protein)
# chain: SAELAEALKSNLEILKEDVKRYTERVIRLLRKNKDDPERVKRIYERAKRDLEGVRKFAEEVLKLAKEEGDEETAKAAEELLKTIEEEEKRIEEEYKRVMA
# B6: usp_38_diff_out_18_14_328 (protein)
# chain: SAELREALLSNLETLTKEVKEVTERTLKIVDKLKGDPEAARSLLDTRIQALEGVIKYAEEVAKEAKAAGDKELEAAAEKLKKEAEKAKKELEEKKKALEA
# B7: usp_38_diff_out_18_14_312 (protein)
# chain: SEEEAEALLSSVEILTADVERDTARKIRLLEAAKDDPELVERIYERALRDLAGVEAYAEEVLAQAKAEGNAELEAAAQALLATVAAARARLEAAYAAVRA
# B8: usp_38_diff_out_18_14_324 (protein)
# chain: SEELIKARISNLKSLTEEVKKVTARKLKVIDALKDDPESATALIDTQLQALEGVIKYAEEEKKEAEKLGNEELIKAAEELKKAAEEAKAELEKKRKELAA
# B9: usp_38_diff_out_18_14_317 (protein)
# chain: SEELSKALLSNLKTLTKEVEEDTKRLEKIVEALKDDPEAARSLLETRRQAYEGVAKYAKEVLKEAKEAGDEELAKAAEELLKAAEKALEEVEKRLKELEE
# B10: usp_38_diff_out_18_14_314 (protein)
# chain: SEELEEAELSALKTLTADVEADTARKIELLEKAKDDPERVKRIYDRALRDLAGVRTYAEEVLKRAKERGNEELLAAAEALLATVDAAEARLTAKYEEVMK
# B11: usp_38_diff_out_18_14_327 (protein)
# chain: SEELKEALLSNLKLLKEEVKKDTERTLKILEKLKGDPESARSLIDTRIQALEGVIKYAEEVAKMAKEEGDEELKKAAEELKKEAEEAKKKLEEKRKELEK
# B12: usp_38_diff_out_18_14_313 (protein)
# chain: SEELREAEKSSLEILKKDVEEDTERKIKLLKKAKNDPERVKRIYERAMRDLEGVKKYAEEVLKRAEEEGDEETKKAAEELLKKVEEARERLEKAYKEVME
# B13: usp_38_diff_out_18_14_297 (protein)
# chain: SEELSEAEISNLELLKKEVEEDTERTIELLEKVKDDPERVKRIVERALRNLAGVEAYAKDVKERAEKEGNEKTVAAANELLATIEEARKRIEEKYKKVME
# B14: usp_38_diff_out_18_14_316 (protein)
# chain: SEEEEEALLSAVEILKADVERDTDRKIRLLEKAKDDPELVERIYERALRDLAGVEAYAKEVEKEAKKNGNEKLLKAAKELLKTVAAARERLEAAYKEVMA
# B15: usp_38_diff_out_18_14_296 (protein)
# chain: SSELSEAERSVLELLKEEVKKDTERTIKLLEKVKDDPERVKRIVERAERNLAGVRAFAEEVKERAEKEGDEETVKAAEELLAEIDAARERIAAAREKVLA
# B16: usp_38_diff_out_18_14_302 (protein)
# chain: AAELAAAKKSNLESLKKDVEEDTKRVIELLEKAKDDPERVKRIYENAKRNLAGVRKYAEEVKKEAEEAGDKETVAAAEELLKTIEEAEKKVEEAYKKVMA
# B17: usp_38_diff_out_18_14_304 (protein)
# chain: SEELAAALKSNLESLTKEVKEDTERVIKLLKKRKDDPEEVKRIYERAERNLAGVEAYAKEVKAEAEKAGDAETVAAAEALLKEVKEAREKVKKAYEEVMA
# B18: usp_38_diff_out_18_14_311 (protein)
# chain: AEELAQAELDNLKSLTTAVTADTARVIRLLEQSKDDPERVKRIYERAKRNLAGVETYAQEVKARAEAAGDADLVAAADALLATVAAARAAIEAAYKAVMA
# B19: usp_38_diff_out_18_14_307 (protein)
# chain: GEELAAAQLSNLNSLKTDVEKDTERVIKLLKKAKDDPERVKRIYERAKRNLAGVRTYATEVKEEAEKAGNAELVAAANDLLATIDDAEKKIEEEYKKVMA
# B20: usp_38_diff_out_18_14_310 (protein)
# chain: SEELAEAEKSNLEKLTKEVEEDTERVIRLLEKAKDDPERVKRIYERAKRNLAGVETYAKEILERAKKAGDEETKKAAEELLKKIAEARERIEKAYEEVMK
# B21: usp_38_diff_out_18_14_325 (protein)
# chain: DAELIAATLANLKSLTEETKKDTERLEKVVEKLKDDPESARSLLETRRQAYEGVKEYAEETKKEAEANGDKELAAAAQELKDAAEKALEKIDKLLKELEA
# B22: usp_38_diff_out_18_14_299 (protein)
# chain: SAELAEAKAANLKLLKTDVKEDTERVIKLLKKNKNDPERVKRIYDRAKRNLAGVRTYAEEVLEEAKAAGDAATAAAAQELLKTIDEEEKKIEEEYKKVMA
# B23: usp_38_diff_out_18_14_308 (protein)
# chain: AEELAAAKKSNLESLKEEVKKYTERVIELLKKAKDDPERVKRIYERAQRDLEGVRTYAEEVLKEAEAAGDEETKAAAKELLKEIDEAKKKVEKAYKEVMA
# B24: usp_38_diff_out_18_14_295 (protein)
# chain: SEELSKAEISVLETLTKEVEADTDRTIALLEKVADDPERVKRIVERANRNLAGVRAYAEEVKERAEERGDEETVKKAEELLKKIDEAEARIAAAEAAVRA
# B25: usp_38_diff_out_18_14_323 (protein)
# chain: SEELREATKSNLKTLTAEIKEWTARRLKVIEKLKDDPESATSLLDTAKQALQGVIKYAEEVKREAEEEGDEELKKAATETKKAAEDALKQLEAKEAKLKA
# B26: usp_38_diff_out_18_14_306 (protein)
# chain: SEELAEAERSNLESLKKDVKEYTERVIKLLEKAKDDPERVKRIYERAKRNLAGVEEYAKEVLKRAKEAGDEETVKAAEELLKTIEEARKKVEEAYEKVMK
# B27: usp_38_diff_out_18_14_309 (protein)
# chain: SAELAEAKKKNLEQLTTDVKEDTERVIRLLRKRRDDPEAVKRLYERAQRNLAGVRKYAEEVKKEAEKAGDKETVAAAEKLLKEVAEAEKRIEEEYARVMA
# B28: usp_38_diff_out_18_14_315 (protein)
# chain: SEELQEAELSSLKILKEDVVRDTERAIRLLEKSKDDPERVKRIYERRMRNLAGVREYAKEVLERAKKEGNEELLKAAEELLKTVDAAEERLEAKYKEVMA
# B29: usp_38_diff_out_18_14_294 (protein)
# chain: SSELSEAEVSALELLKKEVREDTERTIRLLEKVKDDPERVKRIVERRQRNLAGVRAYAEEVRRRAEELGDEETVAAANELLAEIDKAEKEVEEAVKRVEA
# B30: usp_38_diff_out_18_14_293 (protein)
# chain: DAELSAAERSALATLRTDVAADTARTIALLKRVKDDPERVDRVVERARRNLAGVRAFAEEVLREAEERGDEETVAAARELLAAIDAAEAAVAAAAAAVRA
# B31: usp_38_diff_out_18_14_301 (protein)
# chain: SEELAEALRSNLELLKEDVKEDTERVIRLLKKNKNDPERVKDIYERAKRNLAGVREYAEEVLEEAEEAGDEETAEAARELLETIEEERKKIEEEYKKVMA
# B32: usp_38_diff_out_18_14_326 (protein)
# chain: SEELTEATLSNLKSLTEETKKTTERLKKIVEKLKDDKESALSLLDTRTQAFKGVLKYAEETEKEAKKAGNEELLAAAKELKEAAKKALEEIEKLKKELEE
# Biological target: T1, USP38, Q8NB14
# Experiment: median log2 fold change of GCK-ALFA target abundance (FLAG IP / Myc IP barcode read proportion) (log2 ratio); each designed protein is fused to an ALFA-tag nanobody in HEK293 cells to bring the named protein to FLAG-tagged glucokinase (GCK); Myc marks an untargeted standard; higher = target protein stabilised (more abundant)
# Details: target protein: 3xFLAG-MCP-GCK-ALFA reporter; HEK293 landing pad (RPLP)
# How it was run: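 An ALFA-nanobody-fused binder library was recombined into HEK293 landing-pad cells and induced with 2 μg mL^−1 doxycycline. Cells were transfected with a plasmid expressing a FLAG-tagged target and a Myc-tagged standard. After 48 h, lysates underwent anti-FLAG and anti-Myc immunoprecipitation, and circular RNA barcodes were reverse transcribed, amplified and sequenced. Target abundance is the per-binder median log2 ratio of FLAG to Myc barcode read proportions. Barcodes needed ≥10^−7 proportion in both replicates, binders ≥3 barcodes per replicate, and a 10^−6 pseudocount was added; the two replicates were pooled.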
row,Binder,median log2 fold change
1,B1,-0.327
2,B2,0.0826
3,B3,0.235
4,B4,-0.746
5,B5,-0.852
6,B6,-0.102
7,B7,0.0395
8,B8,0.13
9,B9,-0.378
10,B10,0.22
11,B11,-0.444
12,B12,0.328
13,B13,0.335
14,B14,0.00386
15,B15,-0.447
16,B16,0.326

row,Binder,median log2 fold change
1,B17,0.296
2,B18,-0.0344
3,B19,-0.0463
4,B20,0.384
5,B21,0.134
6,B22,-0.444
7,B23,-0.392
8,B24,0.017
9,B25,-0.403
10,B26,-0.549
11,B27,-0.138
12,B28,0.253
13,B29,0.136
14,B30,-0.59
15,B31,-0.149
16,B32,-0.166
